In PubChem BioAssay (NCATS):
Inconclusive results are not listed. Calls of active or inactive are those of the source. Unless noted, calls follow the shape of the dose curve; as a rule, active = well fitted curve in the direction sought with a large enough effect; inconclusive = small, poorly fitted or top-dose-only effect, or another doubt; inactive = no such curve, though single readings can be large; an effect the other way counts as inactive or inconclusive.

Columns and labels:
[1] = target: ATP-dependent 6-phosphofructokinase (Trypanosoma brucei brucei) (UniProt O15648); test: qHTS Assay to Find Inhibitors of T. brucei phosphofructokinase: hit validation (AID 492961);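 also: luminescence reports ADP formed as PFK phosphorylates fructose-6-phosphate with ATP; % is scaled to controls: 0 for no effect and ±100 for the full control effect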
ATP-dependent 6-phosphofructokinase (Trypanosoma brucei brucei), sequence (O15648 whole entry, looked up): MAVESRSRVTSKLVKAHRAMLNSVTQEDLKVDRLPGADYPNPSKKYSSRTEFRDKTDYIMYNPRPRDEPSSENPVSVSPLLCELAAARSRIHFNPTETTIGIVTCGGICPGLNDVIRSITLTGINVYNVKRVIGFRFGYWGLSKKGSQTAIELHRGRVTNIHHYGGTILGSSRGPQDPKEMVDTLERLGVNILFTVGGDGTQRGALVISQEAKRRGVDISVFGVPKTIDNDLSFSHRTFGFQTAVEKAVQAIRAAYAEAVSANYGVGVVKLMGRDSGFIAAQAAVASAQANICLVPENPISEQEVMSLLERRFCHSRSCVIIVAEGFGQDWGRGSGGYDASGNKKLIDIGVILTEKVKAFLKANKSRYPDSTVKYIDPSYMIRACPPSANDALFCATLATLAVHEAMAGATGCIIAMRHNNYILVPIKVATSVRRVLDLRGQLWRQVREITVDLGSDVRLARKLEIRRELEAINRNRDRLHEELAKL
Outline: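 Percent activity derived from corrected luminescence, normalized between 0x and 1x enzyme controls, then fitted to concentration-response curves. Conditions: 1.25 nM PFK, 0.1 mM ATP, 0.5 mM F6P, 45 min RT.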

[2] = target: Ubiquitin carboxyl-terminal hydrolase 1 (Homo sapiens) (UniProt O94782); test: Inhibitors of USP1/UAF1: Pilot qHTS (AID 504865);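 also: rhodamine fluorescence freed from ubiquitin-rhodamine substrate followed over time; top concentration of the series differs between compounds; % is scaled to controls: 0 for no effect and ±100 for the full control effect; nearly all actives have a fitted effect of over 35% in size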
Ubiquitin carboxyl-terminal hydrolase 1 (Homo sapiens), sequence (O94782 whole entry, looked up): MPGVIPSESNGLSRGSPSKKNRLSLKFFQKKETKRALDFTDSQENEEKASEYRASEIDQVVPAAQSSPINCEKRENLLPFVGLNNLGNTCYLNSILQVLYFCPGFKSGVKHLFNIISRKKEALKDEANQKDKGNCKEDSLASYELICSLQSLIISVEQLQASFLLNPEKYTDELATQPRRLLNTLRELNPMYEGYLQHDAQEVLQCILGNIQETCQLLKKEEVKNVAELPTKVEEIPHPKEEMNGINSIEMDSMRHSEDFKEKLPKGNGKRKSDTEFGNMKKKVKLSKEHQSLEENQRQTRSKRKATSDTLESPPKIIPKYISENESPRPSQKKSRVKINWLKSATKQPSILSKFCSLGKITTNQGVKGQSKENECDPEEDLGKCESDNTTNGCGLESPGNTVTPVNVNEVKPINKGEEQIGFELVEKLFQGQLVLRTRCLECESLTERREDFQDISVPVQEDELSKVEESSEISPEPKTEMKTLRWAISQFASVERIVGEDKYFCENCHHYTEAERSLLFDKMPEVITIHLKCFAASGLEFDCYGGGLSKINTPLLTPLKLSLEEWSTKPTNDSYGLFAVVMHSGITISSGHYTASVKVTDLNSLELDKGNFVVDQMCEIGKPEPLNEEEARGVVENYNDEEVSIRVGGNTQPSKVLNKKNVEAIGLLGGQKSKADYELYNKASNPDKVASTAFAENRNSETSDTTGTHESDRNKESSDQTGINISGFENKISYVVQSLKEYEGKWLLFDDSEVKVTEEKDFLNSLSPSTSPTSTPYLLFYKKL
Outline: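 1nM USP1/UAF1 + cpd, 15 min RT; start w/ Ub-Rho 150nM final; kinetic FL 480/540 nm, 6 reads q60 s. Buffer 50mM HEPES pH 7.8, 0.5mM EDTA, 1mM TCEP, 0.01% Tween-20, 0.1 mg/ml BSA.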

[3] = target: Luciferin 4-monooxygenase (Photinus pyralis) (UniProt P08659); test: Biochemical firefly luciferase enzyme assay for NPC (AID 624030);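 also: purified P. pyralis luciferase at 10 nM with luciferin and ATP substrate; 0% = DMSO and -100% = full luciferase inhibition by PTC124 control; nearly all actives have a fitted effect of over 70% in size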
Luciferin 4-monooxygenase (Photinus pyralis), sequence (P08659 whole entry, looked up): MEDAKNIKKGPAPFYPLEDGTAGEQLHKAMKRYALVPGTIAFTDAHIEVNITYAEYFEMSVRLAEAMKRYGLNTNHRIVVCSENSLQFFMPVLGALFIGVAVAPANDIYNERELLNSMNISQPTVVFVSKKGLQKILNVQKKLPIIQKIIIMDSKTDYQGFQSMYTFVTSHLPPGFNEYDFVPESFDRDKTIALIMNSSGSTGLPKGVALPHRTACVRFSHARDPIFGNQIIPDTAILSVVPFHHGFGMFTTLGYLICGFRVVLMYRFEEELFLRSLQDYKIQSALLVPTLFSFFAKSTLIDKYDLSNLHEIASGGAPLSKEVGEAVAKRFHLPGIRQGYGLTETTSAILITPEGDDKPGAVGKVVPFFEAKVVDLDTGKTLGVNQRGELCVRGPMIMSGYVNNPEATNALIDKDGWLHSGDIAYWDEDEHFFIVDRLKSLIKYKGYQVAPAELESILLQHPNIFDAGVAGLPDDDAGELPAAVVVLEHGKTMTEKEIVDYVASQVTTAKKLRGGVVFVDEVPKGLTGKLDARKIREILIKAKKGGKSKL
Outline: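 Counter-screen for direct inhibition of the luciferase enzyme by approved-drug library compounds, run at 10 nM enzyme in 50 mM Tris acetate (final). Luminescence was read within 5 min of enzyme-buffer addition and normalized to PTC124 versus DMSO (0%).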

[4] = S16 Schwann cell viability assay (CellTiter-Glo assay) (AID 624031);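 also: native untransfected S16 rat Schwann cells; plate controls were DMSO-treated cells for no effect and cell-free wells for full effect; nearly all actives have a fitted effect of over 70% in size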
Outline: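 Counter-screen for cytotoxicity: parental S16 rat Schwann cells lacking the PMP22 reporters, treated 24 h with compound, viability from cellular ATP by CellTiter-Glo luminescence, normalized to DMSO (0%) and no-cell wells.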

[5] = S16 Schwann cell PMP22 intronic element firefly luciferase assay (AID 624032);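 also: plate controls were DMSO for no effect and PTC124 positive control mean for full effect; nearly all actives have a fitted effect of over 30% in size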
Outline: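 Rat S16 Schwann cells stably carrying a PMP22 intronic element-driven Fluc reporter were seeded overnight, then exposed to compounds for 24 h at 37 °C. Luminescence was normalized to PTC124 (positive control) and DMSO (0% activity).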

[6] = Primary qHTS for inhibitors of SARS-S pseudo-typed particle cell entry (AID 1479145; calls by dose curve; also: % is scaled to controls: 0 for no effect and ±100 for the full control effect; nearly all actives have a fitted effect of over 45% in size); settings: outcome: dose series up to 57.1 µM unless noted
[7] = Primary qHTS for Huh7 cytotoxicity: counterscreen for inhibitors of MERS-S pseudotyped particle cell entry (AID 1479147; calls by dose curve; also: % is scaled to controls: 0 for no effect and ±100 for the full control effect); settings: outcome: dose series up to 57.1 µM unless noted
[8] = Primary qHTS for inhibitors of MERS-S pseudo-typed particle cell entry (AID 1479149; calls by dose curve; also: nearly all actives have a fitted effect of over 60% in size); settings: outcome: dose series up to 57.1 µM unless noted
[9] = Primary qHTS for Vero E6 cytotoxicity: counterscreen for inhibitors of SARS-S pseudo-typed particle cell entry (AID 1479150; calls by dose curve); settings: outcome: dose series up to 57.1 µM unless noted
[10] = target: Cytochrome P450 2D6 (Homo sapiens) (UniProt P10635); test: Cytochrome P450 family 2 subfamily D member 6 (CYP2D6) small molecule antagonists: luciferase biochemical (cell-free) qHTS assay (AID 1645840; active = well fitted curve in the direction sought with a large enough effect in the repeat runs; an effect the other way counts as inactive or inconclusive; also: % is scaled to controls: 0 for no effect and ±100 for the full control effect; nearly all actives have a fitted effect of over 55% in size)
Cytochrome P450 2D6 (Homo sapiens), sequence (P10635 whole entry, looked up): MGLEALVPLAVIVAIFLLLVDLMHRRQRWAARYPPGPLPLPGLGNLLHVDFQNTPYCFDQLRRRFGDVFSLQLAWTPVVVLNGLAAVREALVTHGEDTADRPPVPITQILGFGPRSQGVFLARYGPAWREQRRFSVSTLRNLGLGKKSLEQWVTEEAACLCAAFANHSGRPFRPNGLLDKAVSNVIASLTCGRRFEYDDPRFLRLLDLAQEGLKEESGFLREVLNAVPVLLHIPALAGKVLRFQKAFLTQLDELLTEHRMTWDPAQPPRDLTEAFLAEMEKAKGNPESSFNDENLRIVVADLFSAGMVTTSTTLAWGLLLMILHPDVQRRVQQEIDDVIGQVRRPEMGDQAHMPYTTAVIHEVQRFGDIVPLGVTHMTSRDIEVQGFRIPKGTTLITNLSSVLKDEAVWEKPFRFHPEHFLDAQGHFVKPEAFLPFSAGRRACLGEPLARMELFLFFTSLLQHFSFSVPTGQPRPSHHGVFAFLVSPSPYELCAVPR
Outline: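 P450-Glo CYP2D6 system: proluciferin substrate converted by enzyme to luciferin, read by luminescence proportional to activity. Enzyme-substrate mix with compound 10 min at room temperature, then NADPH regeneration 1 h before detection reagent.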

[11] = target: Cytochrome P450 2C9 (Homo sapiens) (UniProt P11712); test: Cytochrome P450 family 2 subfamily C member 9 (CYP2C9) small molecule antagonists: luciferase biochemical (cell-free) qHTS assay (AID 1645842; active = well fitted curve in the direction sought with a large enough effect in the repeat runs; an effect the other way counts as inactive or inconclusive; also: % is scaled to controls: 0 for no effect and ±100 for the full control effect; nearly all actives have a fitted effect of over 55% in size)
Cytochrome P450 2C9 (Homo sapiens), sequence (P11712 whole entry, looked up): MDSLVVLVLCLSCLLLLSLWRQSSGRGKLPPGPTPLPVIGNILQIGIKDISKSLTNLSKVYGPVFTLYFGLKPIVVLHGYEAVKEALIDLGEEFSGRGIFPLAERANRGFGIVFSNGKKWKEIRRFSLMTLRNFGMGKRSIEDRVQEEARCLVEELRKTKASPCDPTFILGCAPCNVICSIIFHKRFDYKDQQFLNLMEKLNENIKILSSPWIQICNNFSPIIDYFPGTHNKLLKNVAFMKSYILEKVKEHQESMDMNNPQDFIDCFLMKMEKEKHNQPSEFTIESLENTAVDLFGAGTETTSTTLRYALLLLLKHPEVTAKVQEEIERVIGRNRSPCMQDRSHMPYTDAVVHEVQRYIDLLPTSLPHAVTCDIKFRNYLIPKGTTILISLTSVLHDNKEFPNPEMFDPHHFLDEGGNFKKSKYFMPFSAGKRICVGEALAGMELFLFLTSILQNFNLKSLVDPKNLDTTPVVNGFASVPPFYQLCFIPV
Outline: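 P450-Glo CYP2C9 system: proluciferin substrate with enzyme in mix containing 0.4% BSA, 10 min at room temperature, then NADPH regeneration solution added and incubated 1 h at 37C. Detection reagent stopped reaction; luminescence read after 20 min as RLU.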

[12] = Cytotoxicity counterscreen for inhibitors of SARS-CoV-2 cell entry (AID 1645845; calls by dose curve; also: nearly all actives have a fitted effect of over 50% in size); settings: outcome: dose series up to 57.1 µM unless noted
Outline: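 After a 15 min room-temperature ATPLite 1step step, luminescence reflected ATP remaining in HEK293-ACE2 cells exposed to compound for 1 h plus 48 h at 37 C, with percent activity set by cell and no-cell controls.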

[13] = target: Glutathione peroxidase 1 (Homo sapiens) (UniProt P07203); test: Primary qHTS Assay for Inhibitors of Recombinant Selenoprotein Glutathione Peroxidase 1 (GPX1) (AID 1845191); also: % is scaled to controls: 0 for no effect and ±100 for the full control effect; nearly all actives have a fitted effect of over 65% in size
Glutathione peroxidase 1 (Homo sapiens), sequence (P07203 whole entry, looked up): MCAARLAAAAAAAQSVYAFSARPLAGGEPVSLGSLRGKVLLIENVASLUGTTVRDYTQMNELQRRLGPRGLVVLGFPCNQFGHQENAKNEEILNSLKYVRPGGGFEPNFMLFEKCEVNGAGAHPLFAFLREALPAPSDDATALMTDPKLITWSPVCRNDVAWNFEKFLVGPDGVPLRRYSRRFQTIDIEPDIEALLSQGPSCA
Outline: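 GPX1 10 nM, GR 100 nM, GSH 1 mM, NADPH 0.5 mM, CHP 0.5 mM (final). 30-min cpd preincubation, RT. Ex340/Em450 read t=0, t=15 min.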

[14] = target: Phospholipid hydroperoxide glutathione peroxidase GPX4 (Homo sapiens) (UniProt P36969); test: Primary qHTS Assay for Inhibitors of Recombinant Selenoprotein Glutathione Peroxidase 4 (GPX4) (AID 1845192); also: % is scaled to controls: 0 for no effect and ±100 for the full control effect; nearly all actives have a fitted effect of over 65% in size
Phospholipid hydroperoxide glutathione peroxidase GPX4 (Homo sapiens), sequence (P36969 whole entry, looked up): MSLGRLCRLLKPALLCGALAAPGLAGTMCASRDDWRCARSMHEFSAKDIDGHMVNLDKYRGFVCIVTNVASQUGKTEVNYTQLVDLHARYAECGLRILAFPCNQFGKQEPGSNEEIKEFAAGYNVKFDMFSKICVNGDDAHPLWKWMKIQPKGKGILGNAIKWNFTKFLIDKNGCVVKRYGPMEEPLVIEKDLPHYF
Outline: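 qHTS, GR-coupled: GPX4 200 nM + cpd 30 min RT → GSH 1 mM, NADPH 0.5 mM, GR 100 nM → CHP 0.5 mM start; fluor 340/450 at t0 and t15 min; no-enzyme wells as control.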

[15] = qHTS profiling for inhibitors of Plasmodium falciparum proliferation (AID 504749);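 also: 0% = DMSO vehicle and full inhibition = artemisinin control; nearly all actives have a fitted effect of over 60% in size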; settings: P. falciparum in erythrocytes, SYBR Green DNA, 72 h, at 28.7 µM (top of the series)
Outline: (§1)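 Quantitative HTS: compounds pinned into medium, infected erythrocytes added (0.3% parasitemia, 2.5% hematocrit), 72 h culture at 37 C under 5% CO2. Saponin/Triton lysis with SYBR Green I, overnight RT, then fluorescence read.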

3D7 = test: as above; settings: P. falciparum in erythrocytes, SYBR Green DNA, 72 h; series mostly up to 28.7 µM
Outline: as §1

7G8 = test: as above; settings: P. falciparum in erythrocytes, SYBR Green DNA, 72 h; series mostly up to 12.8 µM
Outline: as §1

AA1029 = test: as above; settings: P. falciparum in erythrocytes, SYBR Green DNA, 72 h; series mostly up to 28.7 µM
Outline: as §1

AS120 = test: as above; settings: P. falciparum in erythrocytes, SYBR Green DNA, 72 h; series mostly up to 28.7 µM
Outline: as §1

ATS189 = test: as above; settings: P. falciparum in erythrocytes, SYBR Green DNA, 72 h; series mostly up to 28.7 µM
Outline: as §1

ATS95 = test: as above; settings: P. falciparum in erythrocytes, SYBR Green DNA, 72 h; series mostly up to 28.7 µM
Outline: as §1

C2A = test: as above; settings: P. falciparum in erythrocytes, SYBR Green DNA, 72 h; series mostly up to 28.7 µM
Outline: as §1

CP185 = test: as above; settings: P. falciparum in erythrocytes, SYBR Green DNA, 72 h; series mostly up to 28.7 µM
Outline: as §1

CP191 = test: as above; settings: P. falciparum in erythrocytes, SYBR Green DNA, 72 h; series mostly up to 28.7 µM
Outline: as §1

CP192 = test: as above; settings: P. falciparum in erythrocytes, SYBR Green DNA, 72 h; series mostly up to 28.7 µM
Outline: as §1

CP194 = test: as above; settings: P. falciparum in erythrocytes, SYBR Green DNA, 72 h; series mostly up to 28.7 µM
Outline: as §1

CP201 = test: as above; settings: P. falciparum in erythrocytes, SYBR Green DNA, 72 h; series mostly up to 28.7 µM
Outline: as §1

CP203 = test: as above; settings: P. falciparum in erythrocytes, SYBR Green DNA, 72 h; series mostly up to 28.7 µM
Outline: as §1

CP211 = test: as above; settings: P. falciparum in erythrocytes, SYBR Green DNA, 72 h; series mostly up to 28.7 µM
Outline: as §1

CP215 = test: as above; settings: P. falciparum in erythrocytes, SYBR Green DNA, 72 h; series mostly up to 28.7 µM
Outline: as §1

CP217 = test: as above; settings: P. falciparum in erythrocytes, SYBR Green DNA, 72 h; series mostly up to 28.7 µM
Outline: as §1

CP237 = test: as above; settings: P. falciparum in erythrocytes, SYBR Green DNA, 72 h; series mostly up to 28.7 µM
Outline: as §1

CP238 = test: as above; settings: P. falciparum in erythrocytes, SYBR Green DNA, 72 h; series mostly up to 28.7 µM
Outline: as §1

CP247 = test: as above; settings: P. falciparum in erythrocytes, SYBR Green DNA, 72 h; series mostly up to 28.7 µM
Outline: as §1

CP250 = test: as above; settings: P. falciparum in erythrocytes, SYBR Green DNA, 72 h; series mostly up to 12.8 µM
Outline: as §1

CNC(C)[C@@H](O)c1ccc(O)cc1 (stereo partly specified)
inactive: Potency [1] | Potency [2] | Potency [3] | Potency [4] | Potency [5] | Potency [6] | Potency [7] | Potency [8] | Potency [9] | Potency [10] | Potency [11] | Potency [12] | Potency [13] | Potency [14] | activity, negative = inhibition ([15]; parasite line A) 1.09% | activity, negative = inhibition ([15]; parasite line B) 3.21% | Potency (3D7) | Potency (7G8) | Potency (AA1029) | Potency (AS120) | Potency (ATS189) | Potency (ATS95) | Potency (C2A) | Potency (CP185) | Potency (CP191) | Potency (CP192) | Potency (CP194) | Potency (CP201) | Potency (CP203) | Potency (CP211) | Potency (CP215) | Potency (CP217) | Potency (CP237) | Potency (CP238) | Potency (CP247) | Potency (CP250)
